# Results: the supplement of paper PMC11732987, “Enantioselective OTUD7B fragment discovery through chemoproteomics screening and high-throughput optimisation” (Communications Chemistry, 2025)
# Compound: COc1cccc(CN(C)C(=O)CCl)c1
# Test: log2 ratio of Biotin-Ahx-Ub-VS probe labelling (compound/DMSO); higher = less target engagement, active = hit call of the paper (q ≤ 0.05, log2 ratio ≤ -1)
# Details: compound concentration: 50uM; treatment time: 3 h
# Description: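 Round 2 competitive ABPP in HEK293T lysate. Compounds were tested at 50 and 200 µM for 3 h, followed by Biotin-Ahx-Ub-VS enrichment and diaPASEF LC-MS/MS. Values are the average log2 ratio (compound/DMSO) from an unpaired t-test (n=3 treated, n=26 DMSO).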
# UniProt Q9Y5T5, sequence (Q9Y5T5 whole entry, looked up): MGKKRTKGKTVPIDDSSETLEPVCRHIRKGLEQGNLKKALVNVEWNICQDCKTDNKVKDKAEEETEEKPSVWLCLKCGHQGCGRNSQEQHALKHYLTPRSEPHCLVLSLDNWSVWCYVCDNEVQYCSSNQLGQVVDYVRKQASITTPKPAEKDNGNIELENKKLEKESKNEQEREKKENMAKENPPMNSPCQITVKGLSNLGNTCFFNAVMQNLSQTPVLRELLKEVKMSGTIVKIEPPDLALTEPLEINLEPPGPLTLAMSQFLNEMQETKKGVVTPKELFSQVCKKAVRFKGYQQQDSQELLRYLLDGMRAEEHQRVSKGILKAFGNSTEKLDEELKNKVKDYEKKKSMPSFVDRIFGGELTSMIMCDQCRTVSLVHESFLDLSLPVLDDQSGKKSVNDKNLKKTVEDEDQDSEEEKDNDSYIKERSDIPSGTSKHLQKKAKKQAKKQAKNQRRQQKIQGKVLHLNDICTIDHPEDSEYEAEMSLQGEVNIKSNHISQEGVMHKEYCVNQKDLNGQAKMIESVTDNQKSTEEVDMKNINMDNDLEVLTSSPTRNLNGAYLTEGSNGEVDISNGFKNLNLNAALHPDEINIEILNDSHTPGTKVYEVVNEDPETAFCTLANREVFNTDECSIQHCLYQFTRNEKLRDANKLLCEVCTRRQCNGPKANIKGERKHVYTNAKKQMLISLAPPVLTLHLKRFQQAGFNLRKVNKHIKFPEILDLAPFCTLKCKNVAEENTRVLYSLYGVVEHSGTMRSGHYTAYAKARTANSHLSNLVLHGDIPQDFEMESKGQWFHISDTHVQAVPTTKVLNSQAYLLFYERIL
# UniProt Q13107, sequence (Q13107 whole entry): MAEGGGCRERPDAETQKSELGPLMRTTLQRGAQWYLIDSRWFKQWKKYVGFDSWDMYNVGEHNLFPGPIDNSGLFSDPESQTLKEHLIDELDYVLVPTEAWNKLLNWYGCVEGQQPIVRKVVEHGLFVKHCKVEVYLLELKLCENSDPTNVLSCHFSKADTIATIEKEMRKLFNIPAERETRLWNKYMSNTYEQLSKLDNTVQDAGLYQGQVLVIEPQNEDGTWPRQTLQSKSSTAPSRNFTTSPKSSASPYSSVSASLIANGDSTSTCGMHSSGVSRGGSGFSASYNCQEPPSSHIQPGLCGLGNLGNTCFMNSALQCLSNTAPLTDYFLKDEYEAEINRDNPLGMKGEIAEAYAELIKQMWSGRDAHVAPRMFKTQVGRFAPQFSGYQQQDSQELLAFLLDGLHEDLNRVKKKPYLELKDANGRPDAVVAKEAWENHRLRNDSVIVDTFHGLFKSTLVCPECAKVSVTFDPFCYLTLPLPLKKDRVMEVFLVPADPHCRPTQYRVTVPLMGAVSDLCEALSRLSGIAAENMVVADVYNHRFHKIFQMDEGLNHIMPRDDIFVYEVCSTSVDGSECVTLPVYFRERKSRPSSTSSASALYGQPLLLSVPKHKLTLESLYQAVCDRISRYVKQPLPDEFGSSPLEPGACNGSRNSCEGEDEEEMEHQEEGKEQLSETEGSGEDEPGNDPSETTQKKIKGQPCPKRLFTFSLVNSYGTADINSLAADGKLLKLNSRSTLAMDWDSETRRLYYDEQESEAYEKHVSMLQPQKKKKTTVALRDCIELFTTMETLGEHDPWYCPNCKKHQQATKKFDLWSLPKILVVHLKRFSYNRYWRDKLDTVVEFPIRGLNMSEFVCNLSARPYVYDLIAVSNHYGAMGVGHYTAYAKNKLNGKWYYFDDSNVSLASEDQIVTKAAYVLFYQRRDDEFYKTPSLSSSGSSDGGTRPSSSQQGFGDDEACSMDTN
# UniProt Q4G0A6, sequence (Q4G0A6 whole entry): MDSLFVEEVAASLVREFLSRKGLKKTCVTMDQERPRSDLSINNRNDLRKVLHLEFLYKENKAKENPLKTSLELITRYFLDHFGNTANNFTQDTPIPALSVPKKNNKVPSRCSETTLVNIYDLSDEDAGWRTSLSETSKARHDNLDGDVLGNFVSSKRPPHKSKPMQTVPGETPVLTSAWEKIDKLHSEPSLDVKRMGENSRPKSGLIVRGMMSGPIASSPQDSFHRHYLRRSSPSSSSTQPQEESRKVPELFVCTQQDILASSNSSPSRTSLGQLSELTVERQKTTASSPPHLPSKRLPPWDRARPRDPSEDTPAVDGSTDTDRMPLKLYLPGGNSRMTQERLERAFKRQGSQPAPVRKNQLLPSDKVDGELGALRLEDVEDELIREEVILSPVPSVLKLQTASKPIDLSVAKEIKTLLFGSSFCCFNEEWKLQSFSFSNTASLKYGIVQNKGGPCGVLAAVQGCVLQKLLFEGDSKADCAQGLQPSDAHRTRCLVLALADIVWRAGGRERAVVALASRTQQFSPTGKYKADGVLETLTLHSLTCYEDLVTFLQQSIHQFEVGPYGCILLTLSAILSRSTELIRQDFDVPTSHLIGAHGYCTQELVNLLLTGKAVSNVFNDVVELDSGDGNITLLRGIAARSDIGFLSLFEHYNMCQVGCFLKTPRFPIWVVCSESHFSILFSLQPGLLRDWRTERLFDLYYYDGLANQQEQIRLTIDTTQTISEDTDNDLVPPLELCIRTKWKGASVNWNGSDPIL
# UniProt Q9P2H5, sequence (Q9P2H5 whole entry): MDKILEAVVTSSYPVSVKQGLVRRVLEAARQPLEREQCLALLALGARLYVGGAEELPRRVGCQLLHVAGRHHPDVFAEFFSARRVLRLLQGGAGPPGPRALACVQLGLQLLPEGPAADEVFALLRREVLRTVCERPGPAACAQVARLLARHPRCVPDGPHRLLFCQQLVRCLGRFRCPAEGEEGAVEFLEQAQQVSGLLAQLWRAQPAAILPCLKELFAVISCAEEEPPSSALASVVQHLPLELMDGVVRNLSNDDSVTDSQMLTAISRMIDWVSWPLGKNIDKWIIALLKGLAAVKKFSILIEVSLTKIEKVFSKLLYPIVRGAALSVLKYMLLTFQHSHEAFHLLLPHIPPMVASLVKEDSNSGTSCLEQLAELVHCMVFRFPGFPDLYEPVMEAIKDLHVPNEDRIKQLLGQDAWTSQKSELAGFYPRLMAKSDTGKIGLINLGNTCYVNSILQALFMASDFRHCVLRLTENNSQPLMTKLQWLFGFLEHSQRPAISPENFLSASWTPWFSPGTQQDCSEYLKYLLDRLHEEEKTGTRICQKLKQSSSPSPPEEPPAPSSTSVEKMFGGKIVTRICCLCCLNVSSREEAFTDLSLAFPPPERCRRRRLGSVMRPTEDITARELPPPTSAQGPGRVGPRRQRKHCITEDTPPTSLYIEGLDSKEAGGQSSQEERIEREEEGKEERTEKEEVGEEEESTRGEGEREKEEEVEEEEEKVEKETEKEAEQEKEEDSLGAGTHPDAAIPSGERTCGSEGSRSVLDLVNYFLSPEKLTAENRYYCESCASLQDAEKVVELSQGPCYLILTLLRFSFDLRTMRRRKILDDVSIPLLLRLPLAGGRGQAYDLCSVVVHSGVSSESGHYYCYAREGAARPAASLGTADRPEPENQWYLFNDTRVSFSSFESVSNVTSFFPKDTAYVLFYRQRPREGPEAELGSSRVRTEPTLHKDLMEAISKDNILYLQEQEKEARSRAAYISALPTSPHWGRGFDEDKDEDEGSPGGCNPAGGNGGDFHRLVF
# UniProt Q01804, sequence (Q01804 whole entry): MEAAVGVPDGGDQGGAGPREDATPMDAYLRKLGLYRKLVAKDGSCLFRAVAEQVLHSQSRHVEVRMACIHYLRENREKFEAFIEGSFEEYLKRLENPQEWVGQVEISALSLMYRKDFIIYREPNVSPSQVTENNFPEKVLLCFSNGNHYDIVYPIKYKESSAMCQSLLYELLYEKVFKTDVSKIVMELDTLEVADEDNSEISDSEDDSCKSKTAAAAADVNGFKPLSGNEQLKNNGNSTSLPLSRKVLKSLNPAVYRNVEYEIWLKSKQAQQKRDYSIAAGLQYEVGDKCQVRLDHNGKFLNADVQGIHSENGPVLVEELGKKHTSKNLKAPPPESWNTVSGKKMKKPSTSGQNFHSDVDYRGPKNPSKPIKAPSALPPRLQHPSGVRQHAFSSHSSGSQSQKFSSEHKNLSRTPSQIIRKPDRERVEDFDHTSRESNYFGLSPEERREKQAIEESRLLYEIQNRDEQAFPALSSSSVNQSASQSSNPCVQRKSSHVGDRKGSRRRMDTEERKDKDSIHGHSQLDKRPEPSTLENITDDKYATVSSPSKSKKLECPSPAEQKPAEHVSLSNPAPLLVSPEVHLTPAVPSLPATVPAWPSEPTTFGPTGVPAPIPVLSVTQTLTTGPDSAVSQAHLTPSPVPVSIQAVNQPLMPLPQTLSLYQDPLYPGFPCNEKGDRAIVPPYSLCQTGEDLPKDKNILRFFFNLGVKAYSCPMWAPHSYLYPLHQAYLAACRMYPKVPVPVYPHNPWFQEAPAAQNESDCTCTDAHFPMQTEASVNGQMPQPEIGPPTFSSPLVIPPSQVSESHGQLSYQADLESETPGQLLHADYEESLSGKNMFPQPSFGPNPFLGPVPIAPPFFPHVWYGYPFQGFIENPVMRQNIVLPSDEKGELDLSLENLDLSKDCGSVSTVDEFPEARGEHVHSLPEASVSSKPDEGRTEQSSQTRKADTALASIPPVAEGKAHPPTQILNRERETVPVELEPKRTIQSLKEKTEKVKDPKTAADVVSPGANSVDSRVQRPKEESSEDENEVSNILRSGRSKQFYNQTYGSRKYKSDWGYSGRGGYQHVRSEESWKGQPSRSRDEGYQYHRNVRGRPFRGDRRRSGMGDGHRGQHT
# UniProt Q5T2D3, sequence (Q5T2D3 whole entry): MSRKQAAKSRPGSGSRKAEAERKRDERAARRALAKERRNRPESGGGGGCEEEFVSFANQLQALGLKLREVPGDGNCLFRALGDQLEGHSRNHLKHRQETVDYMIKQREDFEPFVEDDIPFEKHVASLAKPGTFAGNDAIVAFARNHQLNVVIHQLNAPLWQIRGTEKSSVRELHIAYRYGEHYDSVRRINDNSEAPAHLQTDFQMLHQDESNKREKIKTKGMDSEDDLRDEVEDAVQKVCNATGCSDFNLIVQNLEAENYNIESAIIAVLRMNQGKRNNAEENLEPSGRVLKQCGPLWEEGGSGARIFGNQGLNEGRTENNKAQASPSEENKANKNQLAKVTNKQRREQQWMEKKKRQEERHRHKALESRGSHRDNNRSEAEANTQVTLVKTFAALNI
row,Target,log2 ratio of Biotin-Ahx-Ub-VS probe labelling
1,UniProt Q5T2D3,-0.199 (inactive)
2,MINDY4 (UniProt Q4G0A6),0.225 (inactive)
3,UniProt Q9P2H5,-0.267 (inactive)
4,USP54 (UniProt Q70EL1),-2.86 (active)
5,PRPF8 (UniProt Q6P2Q9),0.0579 (inactive)
6,USP16 (UniProt Q9Y5T5),0.0263 (inactive)
7,USP4 (UniProt Q13107),-1.18 (active)
8,OTUD4 (UniProt Q01804),-0.113 (inactive)

# Same assay, conditions: compound concentration: 200uM; treatment time: 3 h
row,Target,log2 ratio of Biotin-Ahx-Ub-VS probe labelling
1,UniProt Q5T2D3,0.0147 (inactive)
2,MINDY4 (UniProt Q4G0A6),0.167 (inactive)
3,UniProt Q9P2H5,-0.143 (inactive)
4,USP54 (UniProt Q70EL1),-2.26 (active)
5,PRPF8 (UniProt Q6P2Q9),0.0324 (inactive)
6,USP16 (UniProt Q9Y5T5),-0.213 (inactive)
7,USP4 (UniProt Q13107),-0.498 (inactive)
8,OTUD4 (UniProt Q01804),-0.21 (inactive)
